# From PubChem BioAssay
# An excerpt weighted towards active compounds, which were near 19% of everything screened.
# TDP1 cell CPT: DT40-hTDP1 cell growth loss with CPT; chicken DT40 Tdp1-/-;hTDP1 cells + 20 nM CPT, ATP luminescence, 48 h; Potency, µM (highest dose often 46.2 µM), for inactives: at the highest dose activity change, negative = growth inhibition, most hits filed as inhibitors; 420,000 tested, 12% active; AID 686979; note: potency is the fitted concentration of half-maximal effect; nearly all actives have a fitted effect of over 55% in size
#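 Chicken DT40 Tdp1-/- cells complemented with human TDP1, 400 cells/well, exposed to compounds plus 20 nM camptothecin for at least 48 h at 37 C; viability read as ATP content by CellTiter-Glo luminescence.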
# HT1080NT lethal: kills 2HG-producing HT-1080-NT fibrosarcoma cells. 360,000 tested, 1.6% active. Potency, µM (titrated, usually from 46.1 µM), for the others: at the top dose activity, negative = less viability, hits mostly cytotoxic. HT-1080-NT fibrosarcoma viability, CellTiter-Glo ATP luminescence, 48 h;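 note: NT is the 2HG producing partner of a matched IDH1 knockdown line; potency is the fitted concentration of half-maximal effect; 0% = DMSO-treated cells and -100% = media-only wells without cells; nearly all actives have a fitted effect of over 55% in size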
#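 Luminescent CellTiter-Glo readout after 48 hours of compound exposure at 37 degrees C defined viability of HT-1080-NT cells. Activity was normalized to DMSO wells and cell-free media wells; concentration-response curves were fitted and assigned curve classes.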
# DT40 TDP1 no CPT: qHTS for Inhibitors of human tyrosyl-DNA phosphodiesterase 1 (TDP1): qHTS in cells in absence of CPT. DT40 Tdp1-/- hTDP1 cells, no CPT, ATP luminescence, 48 h. Potency, µM (highest dose often 46.2 µM), without a hit: at the highest dose activity change, negative = growth inhibition, actives largely listed as inhibitors. 420,000 tested, 15% active. AID 686978, 2013; note: potency is the fitted concentration of half-maximal effect; nearly all actives have a fitted effect of over 55% in size
#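 Seeded 400 DT40-hTDP1 cells/well (vehicle DMSO, no 20 nM CPT); pinned compounds; ≥48 hr at 37 °C; CellTiter-Glo luminescence as viability measure.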
# IL1B secr inh: inflammasome signaling inhibition, IL-1 beta readout | THP-1 LPS/ATP IL-1B secretion, AlphaLISA, 16 h; stronger effect = lower value | activity change, % at 57.5 µM | 360,000 tested, 4.7% active | AID 743279; in the data active = activity change below about -50%; inconclusive = mostly about -30% to -49%
#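 Secreted IL-1B measured by AlphaLISA bead assay after 16 h compound exposure of THP-1 cells; compounds (final up to 57.5 uM) added 1 h before LPS (250 ng/mL) and ATP (1.25 mM) stimulation; lower signal means less secretion.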
# HT1080 IDH1KD tx: kills HT-1080 cells with IDH1 knockdown. HT-1080 IDH1 knockdown viability, ATP luminescence, 48 h. Potency, µM (titrated, usually from 46.1 µM), inactives show at the top dose activity, negative = toxicity, most hits filed as cytotoxic. 360,000 tested, 2% active;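 note: potency is the fitted concentration of half-maximal effect; 0% = DMSO wells and -100% = cell-free medium wells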
#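 Knockdown cells (IDH1KD HT-1080) received compounds 2 h after plating at 750 cells/well and were kept 48 h at 37 °C in 5% FBS RPMI. A CellTiter-Glo luminescence read gave % activity for curve fitting.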
# Active calls of the source: *; ? = inconclusive; . = no result given; [ ] = dose if it differs, or a comment. Unless noted, calls come from the whole dose curve; as a rule, active = well fitted curve in the direction sought with a large enough effect; inconclusive = small, poorly fitted or top-dose-only effect, or another doubt; inactive = no such curve, though single readings can be large; an effect the other way counts as inactive or inconclusive. Unless noted, % is set by controls: 0 for no effect and ±100 for the full control effect.
SMILES,TDP1 cell CPT,HT1080NT lethal,DT40 TDP1 no CPT,IL1B secr inh,HT1080 IDH1KD tx
CCOc1ccc(CCNC(=O)c2cnc3c(-c4ccc(F)cc4)c(C)nn3c2C)cc1OCC,16µM*,.,18µM*,.,.
CC(C)NC(=O)Nc1cccc2c1O[C@H](CN(C)S(=O)(=O)c1ccccc1)[C@@H](C)CN([C@H](C)CO)C2=O,-11%,-3%,-10%,2,-1%
CCCOc1ccc(CNC(=S)NCc2ccc(OC(C)C)cc2)cc1,?,-2%,18µM*,14,1%
COc1ccc(S(=O)(=O)Nc2ccc3ccccc3c2)cc1C,9.2µM*,-2%[9.24 µM],?,9,?
CCN(CC)S(=O)(=O)c1cccc(-c2nnc(SCCOc3ccc(Cl)cc3)o2)c1,23µM*,-3%,?,-10,?
Cc1cccc(Nc2nnc(SCC(=O)c3ccc(Br)s3)s2)c1C,?,?,?,4,?
C[C@H](CO)N1C[C@H](C)[C@@H](CN(C)C(=O)Nc2ccc(C(F)(F)F)cc2)Oc2ccc(NS(=O)(=O)c3ccc(F)cc3)cc2C1=O,?,-15%,23µM*,-23,-18%
COc1ccc(NC(=O)C2Cc3c(-c4cccc(NC(C)=O)c4)ccnc3O2)cc1 (stereo not given),3.7µM*,?,3.3µM*,43,?
O=C(NCc1cccs1)c1ccc2c(c1)sc1nc(-c3ccccc3)cn12,18µM*,.,23µM*,.,.
Cc1c(C)n(Cc2ccccc2)c2ccc(C(=O)NCc3ccc(OC(C)C)cc3)cc12,16µM*,.,12µM*,.,.
CCN(CC)S(=O)(=O)c1cccc(-c2nnc(SCCOc3ccccc3)o2)c1,16µM*,?,21µM*,-13,-8%
CCOc1ccc(NC(=O)c2sc(-n3nc(C)c(Cc4ccc(Cl)cc4)c3C)nc2C)cc1,5%,.,-21%,.,.
COc1ccc(/C=N/NC(=O)CNC(=O)C2COc3ccccc3O2)cc1OC (stereo not given),-6%,16%,-27%,83,-3%
COc1ccc(C)c2sc(N3CCN(C(=O)c4cccc(F)c4)CC3)nc12,-18%,.,-25%,.,.
O=[N+]([O-])c1ccc(O)c(C=Nc2ccc3nc(-c4ccccc4)[nH]c3c2)c1,-8%,-29%,-23%,-2,-24%
CC1(C)Cc2c(sc3c2c(=N)n(Cc2ccco2)c(=O)n3Cc2ccccc2)CO1,18µM*,-10%,?,-23,-14%
C=CCON/C(CCC)=C1\C(=O)CC(C)(C)CC1=NC,4%,9%,1%,16,1%
CC(O)(c1cccc(F)c1)c1nc(-c2ccccc2)cs1 (stereo not given),21µM*,?,18µM*,25,?
Cc1nc2cc(-c3cccc(F)c3)nn2c(C)c1CCC(=O)N1CCN(c2ccccn2)CC1,-4%,0%,-21%,4,21%
CC(C)Cn1cnc2c(SCc3ccccc3Cl)nc(N)nc21,?,-21%,?,?,?
CN1/C(=C\C(=O)COC(=O)Cn2nnc(-c3ccccc3)n2)C(C)(C)c2ccccc21,4.1µM*,-18%,3.7µM*,8,?
CN(C)c1ccc(Sc2ccc3nc(N)nc(N)c3c2)cc1,1.8µM*,2.3µM*,0.65µM*,-15,1.6µM*
CC(=O)c1c(C)nn(CC(O)COc2ccc3c(c2)CCC3)c1C (stereo not given),?,?,16µM*,?,-13%
Cc1ccc(S(=O)(=O)CC(=O)N2CCN(c3cccc(C(F)(F)F)c3)CC2)cc1,16µM*,-3%,21µM*,-1,5%
CCOC(=O)c1c(S(=O)(=O)NCC(=O)Nc2cccc(F)c2)c(C)n(C)c1C,-26%,-2%,19%,6,13%
SMILES,TDP1 cell CPT,HT1080NT lethal,DT40 TDP1 no CPT,IL1B secr inh,HT1080 IDH1KD tx
CCCCC(CC)CNC(=O)CCCn1c(=O)[nH]c2ccsc2c1=O (stereo not given),15µM*,.,?,.,.
Clc1ccc(-n2ncc3c(NCC4CCCO4)ncnc32)cc1 (stereo not given),16µM*,?,16µM*,-14,?
Cc1nc2cnc(Oc3ccccc3)nc2n(CCc2ccccc2)c1=O,1%,.,7%,.,.
CN(CC(=O)Nc1cccc(Cl)c1)S(=O)(=O)c1ccc2[nH]c(=O)oc2c1,6%,-3%,2%,52,-12%
CCc1nc2c(OCCOc3ccc(F)cc3)cccn2c1N(C)C(=O)C(C)C,?,1%,16µM*,-8,2%
COc1ccc(-c2coc3c(C(=O)NC4CCCCC4)cccc23)c(C)c1,?,?,?,-27,?
Cc1ccc(OCCOC(=O)CCc2nc3ccccc3c(=O)[nH]2)cc1,-4%,-2%,-9%,-3,9%
Cc1ccc(C(=O)Nc2ccccc2-c2ccccc2)cc1S(=O)(=O)Nc1cccc(C)c1C,?,?,21µM*,?,?
COc1ccc(NC(=O)CN2C(=O)CSc3ccc(S(=O)(=O)N(C)C)cc32)cc1Cl,23µM*,.,?,.,.
Cc1cccc(N(C(=O)c2snc(C(N)=O)c2N)C(C(=O)NC2CCCC2)c2ccc(C)o2)c1 (stereo not given),18µM*,?,15µM*,-18,-27%
COc1ccc(NC(=S)NC(=O)/C=C/c2ccco2)c(OC)c1,-56%,10%,?,-16,14%
C/C(=N\NC(=O)c1cc2ccccc2cc1O)c1ccccn1,1.2µM*,?,1.3µM*,70,?
Cc1ncsc1CCC(=O)N1CCCC(Nc2ccc(F)c(F)c2)C1 (stereo not given),13µM*,-4%,?,9,-7%
S=C(c1ccco1)N1CCOCC1,?,10%,?,-4,6%
Cc1ccc2nc(NCc3ccc(F)cc3)c3nncn3c2c1,?,0%,?,-16,-2%
CC1(C)Cc2c(sc(NC(=O)COc3ccccc3)c2C#N)C(C)(C)N1,?,-15%,-28%,-6,2%
Cc1c(C#N)c(O)n(CCO)c(=O)c1N=Nc1ccc(S(N)(=O)=O)cc1,-29%,0%,9%,7,11%
Oc1c(/C=C/C=C/C=Nc2ccccc2)sc(=S)n1Cc1ccccc1,?,9%,21µM*,0,10%
O=C(CCS(=O)(=O)c1ccc(Br)s1)Nc1cc(C(F)(F)F)cc(C(F)(F)F)c1,15µM*,.,21µM*,.,.
